In all, about 310,000 compounds went through this assay and about 1,200 (0.39%) were called active. How the calls were made is not given here. A selection follows. Measured potencies and affinities stand elsewhere.
These molecules were tested against Large T antigen (Simian virus 40) (UniProt P03070) (assay: SV40 large T antigen inhibitors, biochemical (AID 1903)). Details: SV40 large T antigen ATPase/helicase inhibition assay; at 20 µM; hits give high values.
Chain of Large T antigen (Simian virus 40) (P03070 whole entry, looked up): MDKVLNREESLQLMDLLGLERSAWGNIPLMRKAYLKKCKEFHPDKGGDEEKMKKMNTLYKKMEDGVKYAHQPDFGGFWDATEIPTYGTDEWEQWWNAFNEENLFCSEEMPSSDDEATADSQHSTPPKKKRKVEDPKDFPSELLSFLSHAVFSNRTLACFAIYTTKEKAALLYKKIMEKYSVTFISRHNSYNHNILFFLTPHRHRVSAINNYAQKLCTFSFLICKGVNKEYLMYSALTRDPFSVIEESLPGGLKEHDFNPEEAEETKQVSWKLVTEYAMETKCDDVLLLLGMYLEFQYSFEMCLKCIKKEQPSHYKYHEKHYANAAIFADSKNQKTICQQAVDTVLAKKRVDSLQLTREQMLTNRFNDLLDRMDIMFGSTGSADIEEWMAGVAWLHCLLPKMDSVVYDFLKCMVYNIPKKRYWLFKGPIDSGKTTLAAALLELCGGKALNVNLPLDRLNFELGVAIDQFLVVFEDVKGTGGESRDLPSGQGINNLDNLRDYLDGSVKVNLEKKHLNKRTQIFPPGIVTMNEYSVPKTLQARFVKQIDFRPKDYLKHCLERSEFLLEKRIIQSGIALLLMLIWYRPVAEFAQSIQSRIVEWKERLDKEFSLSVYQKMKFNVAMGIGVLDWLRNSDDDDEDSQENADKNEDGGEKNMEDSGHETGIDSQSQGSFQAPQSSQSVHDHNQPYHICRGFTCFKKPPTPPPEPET

inhibition, inactive:
Cc1oc2ccccc2c1CC(=O)NCCCN(C)C -4.93%, Cc1cc(C)n(C(=O)CNC(=O)c2ccccc2F)n1 9.87%, Cc1ccc(NN=Nc2nc3c([nH]2)c(=O)n(C)c(=O)n3C)cc1 9.3%, Cc1ccccc1NN=Nc1nc2c([nH]1)c(=O)n(C)c(=O)n2C 14.1%, OC(COc1c(F)cc(Br)cc1F)CN1CCOCC1 (stereo unspecified) 2.96%, O=C(CNC(=O)[C@@H]1Cc2ccccc2CN1)Nc1ccc2c(c1)OCCO2 10.2%, CCOc1cc(-c2c(C)c(C)nc(N)c2C#N)ccc1O 17.1%, Cc1ccc2c(nc3s/c(=C\c4ccc(-c5ccccc5C(=O)O)o4)c(=O)n32)c1C 21.4%, CC1=C(C#N)c2nc(N)c(C#N)c(C)c2/C1=C\c1ccc(C)cc1 12.2%, C/C=C/c1ccc(OCC(=O)O)c(OC)c1 10.3%, COc1cc(/C=C2/C(=N)N3C(c4ccccc4)=CSC3=NC2=O)ccc1OCC(=O)O 31%, Cc1ccc2nc(/C(C#N)=C/c3ccc(-c4ccccc4C(=O)O)o3)[nH]c2c1 24%, C/C=C/c1ccc(OCC(=O)OCC)c(OC)c1 10.1%, COCCCNC(=O)/C(C#N)=C/c1ccc(OCC(=O)O)c(OC)c1 34.6%, Cc1c(C(=O)Nc2ccccc2F)sc2ncn(CC(=O)N3CCCCC3)c(=O)c12 7.79%, Brc1cccc(/C=N/Nc2nc(N3CCCCC3)nc(N3CCCCC3)n2)c1 3.51%, CCOC(=O)c1ccccc1NC(=S)N1CCN(C2CCCCC2)CC1 7.91%, Cc1ccc2cccc(Oc3ncnc4scc(-c5ccc(Cl)cc5)c34)c2n1 25.5%, O=S(=O)(NCc1ccccn1)c1ccccn1 9.8%, CCn1cc(C(=O)N2CCN(c3ccccc3)CC2)c(=O)c2cc(S(=O)(=O)N3CCOCC3)ccc21 4.92%, CCOc1ccc(Br)cc1S(=O)(=O)Nc1cccnc1 11.2%, O=C(NCCc1ccccn1)C1CC(=O)N(Cc2ccccc2Cl)C1 (stereo unspecified) 15.4%, Brc1ccccc1-n1nnc(-c2cccnc2)n1 12.4%, CCCCN(C(=N)N1CCCCC1)c1nc(C)c([N+](=O)[O-])c(=O)[nH]1 9.69%, Nc1cc(=O)[nH]c(SCC(=O)NNC(=O)Cc2ccccc2)n1 10.8%, O=c1[nH]c(NC2CCCCC2)c([N+](=O)[O-])c(=O)[nH]1 4.57%, S=C1Cc2ccccc2C(c2ccc(Cl)cc2)N1 (stereo unspecified) 2.33%, CCCCn1nnnc1SCC(=O)Nc1ccc(C)cc1 -2.62%, Cc1ccc(NC(=O)CSc2nnc(-c3cnccn3)n2C)cc1C 29.7%, CCn1c(SCC(=O)Nc2ccc(F)cc2)nnc1C1CC1 3.39%, CCn1c(SCC(=O)Nc2ccc(NC(C)=O)cc2)nnc1C1CC1 12.8%, CCc1ccc(NC(=O)CSc2nnc(-c3cnccn3)n2C)cc1 14.9%, CC(=O)Nc1ccc(NC(=O)CSc2nnc(C)c(=O)n2N)cc1 12.1%, Cc1ccc(NC(=O)CSc2nnc(C)c(=O)n2N)cc1 14.2%, CCn1nnnc1SCC(=O)Nc1ccc(N(C)C)cc1 37.7%, O=C(CSc1ccc(-c2cccc([N+](=O)[O-])c2)nn1)NCc1ccccc1 11.8%, CCCc1cc(=O)oc2cc(OC3CCCCC3=O)ccc12 (stereo unspecified) 18.5%, O=C(O)COc1ccc2c(c1)OCCO2 -3.88%, CCOC(=O)c1sc2nc(CC(=O)OC)nc(NCCN(CC)CC)c2c1C 28.4%, COc1ccc(NC(=O)CSc2nnc(-c3ccco3)c(-c3ccco3)n2)cc1OC 26.9%, Cc1cccc(NC(=O)CSc2nnc(-c3ccco3)c(-c3ccco3)n2)c1 35%, COC(=O)/C=C1/C(=O)N/C(=N\c2nc(C)cc(C)n2)N1c1ccc(OC)cc1 3.13%, CCOc1cc(/C=N/NC(=O)c2cccc(S(=O)(=O)N3CCCC3)c2)ccc1OCC(=O)N(C)C 0.99%, CC(=O)Nc1ccc(/C=N/NC(=O)c2cccc(S(=O)(=O)N3CCOCC3)c2)cc1 8.56%, O=C(N/N=C/c1ccccn1)c1cccc(S(=O)(=O)N2CCCC2)c1 9.14%, COc1cc(/C=N/NC(=O)c2cccc(S(=O)(=O)N3CCCC3)c2)cc(OC)c1O 37.9%, COc1cc(/C=N/NC(=O)c2cccc(S(=O)(=O)N3CCCCC3)c2)cc(Br)c1O 10.6%, O=C(N/N=C/c1cccnc1)c1cccc(S(=O)(=O)N2CCCC2)c1 17.7%, C/C(CC(=O)NC1CCCCCC1)=N\NC(=O)c1cnccn1 0.37%, COC(CNC(=O)C(=O)Nc1cc2c3c(c1)CCN3C(=O)CC2)OC 6.3%, COc1ccc(Cn2c(=O)[nH]c3cc(C(=O)NC4CCN(Cc5ccccc5)CC4)ccc32)cc1 1.67%, COc1ccc(C(CNC(=O)COc2ccc(F)cc2Br)N2CCCC2)cc1 (stereo unspecified) 5.54%, O=c1nc2n(c3cccc(Cl)c13)CCCCC2 5.2%, Cn1c(=O)n(CC(N)=O)c(=O)c2c1nc1n2CCCN1Cc1ccccc1 5.61%, CC(C)(C)C(=O)NC(=S)Nc1ccccc1F 0.75%, CCOC(=O)c1ccc(N2N=C(C)/C(=C/C=C/c3ccco3)C2=O)cc1 21%, CC1=NN(c2ccc(C(=O)OC(C)C)cc2)C(=O)/C1=C\C=C\c1ccco1 12.7%, CC1=NN(c2ccc(Cl)c(C(=O)O)c2)C(=O)C1 27.9%, CC1=NN(c2ccccc2)C(=O)/C1=C\C=C\c1ccccc1 19.4%, CC1=NN(c2ccccc2)C(=O)/C1=C/C=C/c1ccccc1 9.74%, O=C(/C=C/c1ccco1)Nc1cc(Cl)ccc1C(=O)O 21.9%
